Sampled rows, rich in hits. Any-hit rate of the full collection: about 11%.
FLuc inh = blocks purified firefly luciferase enzyme activity; hit rate 2.5% among 76,000; P08659; purified P. pyralis luciferase, luminescence, biochemical; Potency, µM (top dose mostly 115 µM), hits mostly inhibitors; note: nearly all actives have a fitted effect of over 65% in size
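Cell-free enzyme assay, 10nM P. pyralis luciferase, luciferin and ATP each at 10uM. Inhibition profiled over a 6-point titration, read as luminescence.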
NIH3T3 tox = cytotoxic compounds in NIH 3T3 cells. NIH 3T3 viability, CellTiter-Glo ATP luminescence, 48-72 h. Potency, µM (series often up to 96.7 µM), inactives show at the highest dose activity change, negative = cytotoxicity, actives largely listed as inhibitors. hit rate 4.3% among 94,000. AID 1345082; note: nearly all actives have a fitted effect of over 55% in size
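Viability of NIH 3T3 cells after 48 or 72 hr compound treatment at 37 °C was assessed by CellTiter-Glo, with luminescence imaged following a 10 min room-temperature step.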
HEK cytotox = cytotoxic compounds in HEK 293 cells; HEK 293 viability, ATP luminescence (CellTiter-Glo), 48-72 h; Potency, µM (doses to about 115 µM), for inactives: top-dose activity change, negative = cytotoxicity, actives largely listed as inhibitors; hit rate 6.6% among 94,000; AID 1345083; note: nearly all actives have a fitted effect of over 60% in size
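Pintool-delivered compounds were incubated with HEK 293 cells (250 cells/well) at 37 degree Celsius for 48 or 72 hr. ATP-dependent luminescence (CellTiter-Glo) then reported remaining viable cells.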
NPR1 antag = human Npr1 receptor antagonism; P16066; Potency, µM (series often up to 46.3 µM), without a hit: at the highest dose activity change, negative = inhibition, hits mostly inhibitors; HEK293 hNpr1 GloSensor cGMP, ANP-stimulated luminescence; hit rate 1.6% among 76,000; calls by dose curve; note: nearly all actives have a fitted effect of over 60% in size
Target sequence (P16066 whole entry, looked up): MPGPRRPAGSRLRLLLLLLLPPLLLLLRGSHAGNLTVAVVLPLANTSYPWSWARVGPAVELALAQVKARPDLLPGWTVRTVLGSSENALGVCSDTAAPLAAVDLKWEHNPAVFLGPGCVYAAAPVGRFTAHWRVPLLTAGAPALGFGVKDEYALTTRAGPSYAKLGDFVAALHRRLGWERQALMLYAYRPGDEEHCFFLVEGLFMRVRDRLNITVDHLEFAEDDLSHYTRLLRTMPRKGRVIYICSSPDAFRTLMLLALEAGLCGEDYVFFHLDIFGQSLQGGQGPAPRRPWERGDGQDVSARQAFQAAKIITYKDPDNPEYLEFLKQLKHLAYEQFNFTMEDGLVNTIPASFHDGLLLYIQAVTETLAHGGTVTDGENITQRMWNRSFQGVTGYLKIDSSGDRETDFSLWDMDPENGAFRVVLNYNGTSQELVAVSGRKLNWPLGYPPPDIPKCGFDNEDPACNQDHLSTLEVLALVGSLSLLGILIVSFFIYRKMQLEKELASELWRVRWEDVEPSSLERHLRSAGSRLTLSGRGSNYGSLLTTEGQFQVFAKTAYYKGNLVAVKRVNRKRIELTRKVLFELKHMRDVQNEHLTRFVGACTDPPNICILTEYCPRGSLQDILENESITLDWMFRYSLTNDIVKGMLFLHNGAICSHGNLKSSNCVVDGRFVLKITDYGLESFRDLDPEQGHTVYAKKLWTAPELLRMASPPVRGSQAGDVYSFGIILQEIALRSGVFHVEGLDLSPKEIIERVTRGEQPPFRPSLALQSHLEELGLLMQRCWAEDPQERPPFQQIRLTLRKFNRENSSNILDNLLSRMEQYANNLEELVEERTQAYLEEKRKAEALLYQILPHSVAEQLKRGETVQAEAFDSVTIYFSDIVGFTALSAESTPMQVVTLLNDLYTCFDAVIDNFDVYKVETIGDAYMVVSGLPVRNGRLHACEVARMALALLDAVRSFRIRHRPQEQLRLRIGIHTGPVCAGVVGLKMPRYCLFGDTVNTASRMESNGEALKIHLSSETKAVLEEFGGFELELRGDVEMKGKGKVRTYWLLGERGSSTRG
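Compound pre-incubated 30 min at room temperature on GloSensor-loaded HEK293 cells stably carrying hNpr1 and the pGS-40F cGMP biosensor. Stimulation uses hNppA at 0.1 nM final; luminescence is taken at baseline and 20 min post-agonist.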
The depositor's hits bear a star; i = inactive; ? = inconclusive; nt = no result given; [ ] = dose if it differs, or a comment. Unless noted, calls come from the whole dose curve; as a rule, active = well fitted curve in the direction sought with a large enough effect; inconclusive = small, poorly fitted or top-dose-only effect, or another doubt; inactive = no such curve, though single readings can be large; an effect the other way counts as inactive or inconclusive. % is set by controls: 0 for no effect and ±100 for the full control effect; potency is the fitted concentration of half-maximal effect.

SMILES | FLuc inh | NIH3T3 tox | HEK cytotox | NPR1 antag
CN(Cc1ccccc1)C(=O)C[C@@H]1CCNC[C@@H]1Cc1cc(-c2ccccc2)on1 | i | 10µM* | 25µM* | -30%[70.6 µM]
Oc1ccccc1CN1CC(CNc2cccnc2)C2(C1)CN(c1ccccc1)C2 (stereo not given) | i | ? | 63µM* | -23%[70.6 µM]
COc1ccc(OCC2(C)COc3ccc(C(=O)N(C)c4ccccc4)cc3N2)cc1 (stereo not given) | i | ? | ? | ?
C#CCNC(=O)[C@@H]1Cc2cn(Cc3c(C)noc3C)c3cccc(c23)[C@H](CC(C)C)N1 | i | 50µM* | 40µM* | -29%[70.6 µM]
Cc1cc(-c2nc3ncccc3[nH]2)c(C)[nH]1 | 40µM* | ? | ? | -1%[70.6 µM]
CCn1nccc1C(=O)N1CCC2(CC1)CC(N(Cc1ccccc1)C1CC1)CCO2 (stereo not given) | i | -21% | 45µM* | -29%
Cn1cccc1C(=O)N1CC(Oc2cccc(-c3nc(-c4ccccc4)no3)c2)C1 | ? | ? | 45µM* | -5%
Cc1ccc(-c2nnc3ccc(NCc4cccs4)nn23)nc1 | i | ? | 100µM* | -12%[70.6 µM]
O=C(Nc1ncc(-c2cccc(F)c2)c2c1OCC2)c1ccc(Cl)cc1 | i | ? | 100µM* | -4%[70.6 µM]
Nc1ncccc1CN1CCCC12CCN(c1ccc(C(F)(F)F)cn1)CC2 | i | ? | ? | -25%
O=C(CCc1ccnc(N2CCOCC2)c1)Nc1ccc2c(c1)OCO2 | 35µM* | -28% | -24% | -12%
COc1cccc(CNC(=O)[C@@H]2C[C@@H](O)CN2C2CCN(C(=O)c3cccc(C)c3)CC2)c1 | i | -12% | -27% | 3%
COc1ccc(C(=O)Nc2ccc([C@H]3OCC(=O)N(Cc4ccncc4)[C@@H]3CO)cc2)cc1OC | i | 89µM* | i | 0%
COc1ccc(C(=O)N2C[C@@H](F)[C@@H](OCc3nc4ccc(F)cc4[nH]3)C2)cc1 | 40µM* | -21%[138 µM] | ? | -27%[70.6 µM]
COc1ccc(C(=O)N2CCC(CCn3c(C)cnc3-c3cccnc3)CC2)cc1 | nt | ? | -30% | nt
Cc1nn2c(c1-c1ccccc1OCc1ccccc1)N(C(=O)c1cccnc1)CCC2 | i | ? | -7%[172 µM] | 3%[70.6 µM]
COc1ncccc1CN1CC[C@@H]2OCC(=O)N(Cc3ccccc3)[C@H]2CC1 | i | 100µM* | 112µM* | -30%[70.6 µM]
COc1ccc(-c2cc(C(=O)NC3CC3)c3c(C)nn(-c4ccccc4)c3n2)cc1 | nt | 22µM* | ? | nt
Cc1ccc(-c2cc3c(=O)n(CCNC(=O)c4nn(C)c5ccccc45)ccn3n2)cc1C | ? | -11% | -1% | -6%
CC(=O)Nc1cccc(-c2n[nH]c3c2CC(=O)N(CCOc2ccccc2)C3)c1 | i | 35µM* | ? | -30%[70.6 µM]
CC(=O)Nc1cccc(-c2ccc3ncn(-c4cccnc4)c(=O)c3n2)c1 | i | ? | -23%[172 µM] | 1%[70.6 µM]
CCn1ccc(C(=O)N2CCC(n3c(C)cnc3C3CCC3)C2)n1 (stereo not given) | nt | -2% | 2% | nt
Cc1ccc(NC(=O)C2CCc3nnc(C4CC4)n32)cc1 (stereo not given) | nt | -22%[138 µM] | -7%[172 µM] | nt
Cc1cnc(CC2CCCN(C(=O)C3CCC3)C2)n1Cc1ccccc1 (stereo not given) | i | 5% | -4% | 4%
O=C1[C@@H]2C[C@@H](CN2C2COC2)Oc2ccccc2N1Cc1ccc(OC(F)(F)F)cc1 | i | ? | 100µM* | -16%[70.6 µM]
SMILES | FLuc inh | NIH3T3 tox | HEK cytotox | NPR1 antag
CCOC(=O)C1(Cc2ccccc2)CCCN(C(=O)c2ccccc2SC)C1 (stereo not given) | ? | ? | 45µM* | -9%
O=C(c1ccccc1F)N1CCC2(C1)C(=O)N(CCc1ccccc1)c1ccccc12 (stereo not given) | i | ? | 40µM* | 19%
Cc1ncoc1C(=O)N1CCCCCC1c1nnc(-c2ccccc2)o1 (stereo not given) | i | -12% | -14% | 2%
O=C(c1nc2sccn2c1-c1ccc(C(F)(F)F)cc1)N1CCOCC1 | nt | -16% | -13% | nt
NCc1ccccc1-c1cc(F)cc(F)c1 | nt | -11%[138 µM] | -18%[172 µM] | nt
Cc1cc(CN(C)c2cc(C3CC(N)C3)nc(N)n2)no1 (stereo not given) | i | i | 1% | -13%
